# Measured values as given in publication PMC7862700, “An all-to-all approach to the identification of sequence-specific readers for epigenetic DNA modifications on cytosine”.
# Tests used:
# Assay in all cases: DAPPL (digital affinity profiling via proximity ligation, sequencing); 10 mM Tris-HCl pH 7.5, 50 mM NaCl, 1 mM DTT, 4% glycerol, room temperature, 30 min; GST-TFs on glutathione beads, 16-mer random dsDNA library, 0.1% formaldehyde crosslink after washing; high values mean tight binding
# [1] = target: T1, FLI1 (Homo sapiens, UniProt Q01543 1-452); settings: protein: recombinant; tags: N-terminal GST; dsDNA, one strand shown
# T1 sequence: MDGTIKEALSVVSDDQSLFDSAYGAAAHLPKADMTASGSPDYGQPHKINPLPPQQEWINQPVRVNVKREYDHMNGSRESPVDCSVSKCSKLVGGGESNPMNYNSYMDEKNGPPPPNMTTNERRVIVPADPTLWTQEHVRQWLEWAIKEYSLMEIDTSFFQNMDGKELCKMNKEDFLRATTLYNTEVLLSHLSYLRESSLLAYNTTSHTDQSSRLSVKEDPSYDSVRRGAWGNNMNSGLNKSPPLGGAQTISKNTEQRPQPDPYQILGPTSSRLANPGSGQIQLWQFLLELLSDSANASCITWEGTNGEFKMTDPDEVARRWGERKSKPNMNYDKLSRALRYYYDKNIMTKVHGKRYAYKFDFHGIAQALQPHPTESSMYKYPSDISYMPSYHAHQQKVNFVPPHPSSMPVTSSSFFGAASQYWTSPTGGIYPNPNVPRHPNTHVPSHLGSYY
# How it was run: (§1)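 In yeast, human transcription factors were expressed with a GST fusion, then pulled down on glutathione beads and given DNA barcodes. Pooled with a tag-only sample, they were exposed to 200 nmole of a 16-mer random double-stranded DNA library (Tris/NaCl/DTT/glycerol buffer, room temperature, 30 min), washed, crosslinked with 0.1% formaldehyde, proximity-ligated using BsaI/T4 ligase for 1 h at 37 °C, PCR-amplified and read on an Illumina NextSeq500. Each hexamer's frequency of reads for a factor, divided by the matching frequency for the tag-only sample, gives the binding signal.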
# [2] = target: T2, ELK1 (Homo sapiens, UniProt P19419 1-428); settings: protein: recombinant; tags: N-terminal GST; dsDNA, one strand shown
# T2 sequence: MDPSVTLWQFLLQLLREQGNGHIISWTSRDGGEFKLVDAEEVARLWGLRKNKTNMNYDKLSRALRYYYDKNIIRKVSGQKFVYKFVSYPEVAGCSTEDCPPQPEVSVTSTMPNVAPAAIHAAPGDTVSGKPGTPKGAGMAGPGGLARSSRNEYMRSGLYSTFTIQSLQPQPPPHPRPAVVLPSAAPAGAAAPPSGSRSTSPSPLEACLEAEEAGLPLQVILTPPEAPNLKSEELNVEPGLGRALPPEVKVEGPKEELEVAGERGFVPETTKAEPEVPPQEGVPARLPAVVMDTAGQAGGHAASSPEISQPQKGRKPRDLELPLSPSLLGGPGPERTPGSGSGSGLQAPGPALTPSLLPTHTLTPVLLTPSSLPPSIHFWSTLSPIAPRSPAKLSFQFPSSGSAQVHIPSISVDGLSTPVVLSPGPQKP
# How it was run: as §1
# [3] = target: T3, GABPA (Homo sapiens, UniProt Q06546 1-454); settings: protein: recombinant; tags: N-terminal GST; dsDNA, one strand shown
# T3 sequence: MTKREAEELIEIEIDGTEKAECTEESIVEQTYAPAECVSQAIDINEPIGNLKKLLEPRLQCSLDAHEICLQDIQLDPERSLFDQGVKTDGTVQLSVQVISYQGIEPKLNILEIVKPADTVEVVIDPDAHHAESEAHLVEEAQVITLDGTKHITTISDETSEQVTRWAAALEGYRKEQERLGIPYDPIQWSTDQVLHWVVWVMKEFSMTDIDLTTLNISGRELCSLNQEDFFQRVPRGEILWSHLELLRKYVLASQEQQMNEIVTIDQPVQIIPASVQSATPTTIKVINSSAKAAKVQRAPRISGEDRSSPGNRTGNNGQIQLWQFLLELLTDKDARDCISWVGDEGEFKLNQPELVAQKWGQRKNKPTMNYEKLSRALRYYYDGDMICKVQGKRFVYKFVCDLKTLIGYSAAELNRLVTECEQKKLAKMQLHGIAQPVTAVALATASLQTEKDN
# How it was run: as §1
# [4] = target: T4, ERG (Homo sapiens, UniProt P11308 1-479); settings: protein: recombinant; tags: N-terminal GST; dsDNA, one strand shown
# T4 sequence: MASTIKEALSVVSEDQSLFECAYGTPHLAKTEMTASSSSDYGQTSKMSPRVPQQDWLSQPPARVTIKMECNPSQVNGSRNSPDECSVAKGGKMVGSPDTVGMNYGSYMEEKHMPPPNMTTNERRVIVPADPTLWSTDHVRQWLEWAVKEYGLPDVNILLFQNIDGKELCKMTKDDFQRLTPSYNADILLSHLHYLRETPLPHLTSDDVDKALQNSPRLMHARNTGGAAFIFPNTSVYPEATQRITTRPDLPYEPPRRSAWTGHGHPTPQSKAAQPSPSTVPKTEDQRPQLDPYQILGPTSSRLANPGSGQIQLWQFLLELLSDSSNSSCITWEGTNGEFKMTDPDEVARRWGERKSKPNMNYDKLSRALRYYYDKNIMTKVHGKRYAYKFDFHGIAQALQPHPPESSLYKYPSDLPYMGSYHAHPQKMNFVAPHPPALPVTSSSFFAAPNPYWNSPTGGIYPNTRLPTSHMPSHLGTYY
# How it was run: as §1
# [5] = target: ELF1 (Homo sapiens, UniProt P32519 1-619); settings: protein: recombinant; tags: N-terminal GST; dsDNA, one strand shown
# How it was run: as §1
# [6] = target: T5, EHF (Homo sapiens, UniProt Q9NZC4 1-300); settings: protein: recombinant; tags: N-terminal GST; dsDNA, one strand shown
# T5 sequence: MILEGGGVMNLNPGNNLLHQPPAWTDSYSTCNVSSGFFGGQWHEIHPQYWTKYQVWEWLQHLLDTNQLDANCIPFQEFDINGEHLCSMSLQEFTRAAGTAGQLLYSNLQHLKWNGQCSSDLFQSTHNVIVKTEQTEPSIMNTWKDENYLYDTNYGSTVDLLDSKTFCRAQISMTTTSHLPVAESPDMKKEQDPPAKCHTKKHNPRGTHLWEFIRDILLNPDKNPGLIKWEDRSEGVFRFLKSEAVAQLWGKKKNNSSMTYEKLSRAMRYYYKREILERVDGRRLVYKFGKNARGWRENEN
# How it was run: as §1
# [7] = target: SPI1 (Homo sapiens, UniProt P17947 1-270); settings: protein: recombinant; tags: N-terminal GST; dsDNA, one strand shown
# How it was run: as §1
# [8] = target: SPIB (Homo sapiens, UniProt Q01892 1-262); settings: protein: recombinant; tags: N-terminal GST; dsDNA, one strand shown
# How it was run: as §1
# [9] = target: T6, ELK3 (Homo sapiens, UniProt P41970 1-407); settings: protein: recombinant; tags: N-terminal GST; dsDNA, one strand shown
# T6 sequence: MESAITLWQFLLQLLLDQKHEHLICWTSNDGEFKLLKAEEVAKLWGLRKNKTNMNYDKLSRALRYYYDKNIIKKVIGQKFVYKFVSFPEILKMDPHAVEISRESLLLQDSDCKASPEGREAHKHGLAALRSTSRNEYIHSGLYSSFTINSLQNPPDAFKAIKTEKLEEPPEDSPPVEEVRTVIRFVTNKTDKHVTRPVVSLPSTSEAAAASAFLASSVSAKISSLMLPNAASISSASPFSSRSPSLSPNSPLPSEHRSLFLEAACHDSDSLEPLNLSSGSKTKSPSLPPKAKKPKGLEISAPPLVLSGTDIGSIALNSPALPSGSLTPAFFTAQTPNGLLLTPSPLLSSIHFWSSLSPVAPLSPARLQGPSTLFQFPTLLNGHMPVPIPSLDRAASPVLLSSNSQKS
# How it was run: as §1
# [10] = target: T7, FEV (Homo sapiens, UniProt Q99581 1-238); settings: protein: recombinant; tags: N-terminal GST; dsDNA, one strand shown
# T7 sequence: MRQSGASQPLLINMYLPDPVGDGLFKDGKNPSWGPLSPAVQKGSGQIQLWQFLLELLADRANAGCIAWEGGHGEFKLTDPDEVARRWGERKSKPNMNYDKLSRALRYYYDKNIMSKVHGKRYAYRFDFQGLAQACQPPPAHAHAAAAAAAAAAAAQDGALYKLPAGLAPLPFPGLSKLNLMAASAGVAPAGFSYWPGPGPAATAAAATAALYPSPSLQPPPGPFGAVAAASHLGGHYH
# How it was run: as §1
# [11] = target: ETV5 (Homo sapiens, UniProt P41161 1-510); settings: protein: recombinant; tags: N-terminal GST; dsDNA, one strand shown
# How it was run: as §1
# [12] = target: HSF1 (Homo sapiens, UniProt Q00613 1-529); settings: protein: recombinant; tags: N-terminal GST; chain copies: 3; dsDNA, one strand shown
# How it was run: as §1
# [13] = target: T8, SPIC (Homo sapiens, UniProt Q8N5J4 1-248); settings: protein: recombinant; tags: N-terminal GST; dsDNA, one strand shown
# T8 sequence: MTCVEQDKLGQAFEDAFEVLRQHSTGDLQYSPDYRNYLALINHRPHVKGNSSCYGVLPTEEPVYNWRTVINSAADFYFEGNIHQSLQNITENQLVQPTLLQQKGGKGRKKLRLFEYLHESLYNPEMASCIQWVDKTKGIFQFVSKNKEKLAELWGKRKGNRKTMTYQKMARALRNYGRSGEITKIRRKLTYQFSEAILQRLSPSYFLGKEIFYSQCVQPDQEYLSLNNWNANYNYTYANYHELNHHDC
# How it was run: as §1
# [14] = target: ELF4 (Homo sapiens, UniProt Q99607 1-663); settings: protein: recombinant; tags: N-terminal GST; dsDNA, one strand shown
# How it was run: as §1
# [15] = target: T9, ELK4 (Homo sapiens, UniProt P28324-2 1-405); settings: protein: recombinant; tags: N-terminal GST; dsDNA, one strand shown
# T9 sequence: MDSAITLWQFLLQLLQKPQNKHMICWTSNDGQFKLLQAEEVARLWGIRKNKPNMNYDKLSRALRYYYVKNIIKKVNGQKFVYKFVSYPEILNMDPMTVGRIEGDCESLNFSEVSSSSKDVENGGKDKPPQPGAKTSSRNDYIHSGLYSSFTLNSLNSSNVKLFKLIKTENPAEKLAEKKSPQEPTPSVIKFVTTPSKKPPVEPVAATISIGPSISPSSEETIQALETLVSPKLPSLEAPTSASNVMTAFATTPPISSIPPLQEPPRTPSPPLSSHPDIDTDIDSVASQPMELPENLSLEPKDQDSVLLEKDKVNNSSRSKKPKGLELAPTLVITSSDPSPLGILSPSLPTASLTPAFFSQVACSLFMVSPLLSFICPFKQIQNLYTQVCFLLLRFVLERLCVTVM
# How it was run: as §1
# [16] = target: T10, ETV2 (Homo sapiens, UniProt O00321 1-342); settings: protein: recombinant; tags: N-terminal GST; dsDNA, one strand shown
# T10 sequence: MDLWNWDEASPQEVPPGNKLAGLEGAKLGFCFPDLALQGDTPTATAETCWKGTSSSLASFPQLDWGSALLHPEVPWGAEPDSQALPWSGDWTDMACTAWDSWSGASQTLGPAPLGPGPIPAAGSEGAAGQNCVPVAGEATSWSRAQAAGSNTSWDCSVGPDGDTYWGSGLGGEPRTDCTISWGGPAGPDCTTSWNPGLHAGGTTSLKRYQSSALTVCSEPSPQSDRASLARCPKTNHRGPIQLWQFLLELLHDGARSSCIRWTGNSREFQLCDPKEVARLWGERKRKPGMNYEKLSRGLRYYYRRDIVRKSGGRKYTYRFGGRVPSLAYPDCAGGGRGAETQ
# How it was run: as §1
# [17] = target: T11, ELF3 (Homo sapiens, UniProt P78545 1-371); settings: protein: recombinant; tags: N-terminal GST; dsDNA, one strand shown
# T11 sequence: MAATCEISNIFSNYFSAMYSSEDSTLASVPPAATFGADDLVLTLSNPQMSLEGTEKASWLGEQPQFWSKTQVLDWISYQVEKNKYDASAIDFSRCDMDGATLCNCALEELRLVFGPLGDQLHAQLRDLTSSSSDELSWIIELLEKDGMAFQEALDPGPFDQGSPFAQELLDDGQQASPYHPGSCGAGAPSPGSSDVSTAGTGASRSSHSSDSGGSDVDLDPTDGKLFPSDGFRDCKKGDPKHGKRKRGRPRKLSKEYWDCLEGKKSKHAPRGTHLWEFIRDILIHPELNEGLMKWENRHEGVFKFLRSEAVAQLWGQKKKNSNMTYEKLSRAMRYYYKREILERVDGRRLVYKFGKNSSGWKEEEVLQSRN
# How it was run: as §1
# [18] = target: CRX (Homo sapiens, UniProt O43186 1-299); settings: protein: recombinant; tags: N-terminal GST; dsDNA, one strand shown
# How it was run: as §1
# [19] = target: ETV1 (Homo sapiens, UniProt P50549 1-477); settings: protein: recombinant; tags: N-terminal GST; dsDNA, one strand shown
# How it was run: as §1
# Sequence of ETV1 (P50549 whole entry): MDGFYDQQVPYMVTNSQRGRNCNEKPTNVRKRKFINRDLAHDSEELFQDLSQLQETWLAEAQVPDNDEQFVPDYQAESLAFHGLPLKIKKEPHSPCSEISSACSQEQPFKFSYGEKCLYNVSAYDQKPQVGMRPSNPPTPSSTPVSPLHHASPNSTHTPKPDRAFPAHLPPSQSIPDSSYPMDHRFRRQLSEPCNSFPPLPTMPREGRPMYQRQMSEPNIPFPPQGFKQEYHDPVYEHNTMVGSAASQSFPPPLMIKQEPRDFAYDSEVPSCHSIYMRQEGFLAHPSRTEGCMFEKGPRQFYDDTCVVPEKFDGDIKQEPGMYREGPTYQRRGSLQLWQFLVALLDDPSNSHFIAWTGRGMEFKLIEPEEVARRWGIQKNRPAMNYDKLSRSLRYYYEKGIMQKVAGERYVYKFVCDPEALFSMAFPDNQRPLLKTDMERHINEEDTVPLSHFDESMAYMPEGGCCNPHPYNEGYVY
# Sequence of SPIB (Q01892 whole entry): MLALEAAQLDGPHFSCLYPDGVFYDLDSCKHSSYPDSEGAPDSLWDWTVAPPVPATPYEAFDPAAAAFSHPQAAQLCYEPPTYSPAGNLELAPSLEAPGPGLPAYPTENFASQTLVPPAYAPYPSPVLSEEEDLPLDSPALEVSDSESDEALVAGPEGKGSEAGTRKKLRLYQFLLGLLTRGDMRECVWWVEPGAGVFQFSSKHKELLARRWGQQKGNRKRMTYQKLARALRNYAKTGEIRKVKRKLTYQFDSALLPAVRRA
# Sequence of CRX (O43186 whole entry): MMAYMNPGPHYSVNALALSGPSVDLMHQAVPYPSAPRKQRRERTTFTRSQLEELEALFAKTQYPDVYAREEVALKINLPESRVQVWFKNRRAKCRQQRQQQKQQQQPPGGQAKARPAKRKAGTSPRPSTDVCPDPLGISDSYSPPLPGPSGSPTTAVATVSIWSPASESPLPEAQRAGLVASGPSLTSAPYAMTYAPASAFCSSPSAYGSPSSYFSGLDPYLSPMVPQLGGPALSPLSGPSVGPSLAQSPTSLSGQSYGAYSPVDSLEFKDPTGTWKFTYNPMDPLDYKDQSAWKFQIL
# Sequence of HSF1 (Q00613 whole entry): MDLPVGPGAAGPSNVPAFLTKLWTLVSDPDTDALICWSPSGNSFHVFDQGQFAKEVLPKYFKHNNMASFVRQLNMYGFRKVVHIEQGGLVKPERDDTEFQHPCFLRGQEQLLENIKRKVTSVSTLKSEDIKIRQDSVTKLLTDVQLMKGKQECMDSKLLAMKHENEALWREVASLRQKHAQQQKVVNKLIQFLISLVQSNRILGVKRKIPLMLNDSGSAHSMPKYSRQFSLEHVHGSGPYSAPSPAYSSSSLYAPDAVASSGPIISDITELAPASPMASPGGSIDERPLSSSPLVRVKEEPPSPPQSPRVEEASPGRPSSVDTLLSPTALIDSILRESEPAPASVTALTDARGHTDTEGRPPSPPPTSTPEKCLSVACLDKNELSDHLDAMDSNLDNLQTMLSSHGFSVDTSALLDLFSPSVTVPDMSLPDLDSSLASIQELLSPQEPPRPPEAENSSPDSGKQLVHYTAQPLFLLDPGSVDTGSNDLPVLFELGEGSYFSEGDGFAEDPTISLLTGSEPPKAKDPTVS
# Sequence of ETV5 (P41161 whole entry): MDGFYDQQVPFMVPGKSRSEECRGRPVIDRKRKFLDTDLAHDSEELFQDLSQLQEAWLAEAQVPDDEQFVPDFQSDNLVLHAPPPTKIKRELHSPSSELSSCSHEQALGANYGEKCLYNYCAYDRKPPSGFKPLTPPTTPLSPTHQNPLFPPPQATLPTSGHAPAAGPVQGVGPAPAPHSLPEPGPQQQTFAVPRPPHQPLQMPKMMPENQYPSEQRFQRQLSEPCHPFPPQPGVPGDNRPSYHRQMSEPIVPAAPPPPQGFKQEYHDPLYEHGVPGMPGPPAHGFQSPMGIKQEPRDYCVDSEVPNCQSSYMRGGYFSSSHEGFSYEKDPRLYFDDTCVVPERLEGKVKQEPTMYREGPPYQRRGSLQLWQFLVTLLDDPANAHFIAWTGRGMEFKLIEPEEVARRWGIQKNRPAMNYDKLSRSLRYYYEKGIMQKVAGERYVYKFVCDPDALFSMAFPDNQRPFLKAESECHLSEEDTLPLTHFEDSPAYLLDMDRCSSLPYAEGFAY
# Sequence of ELF1 (P32519 whole entry): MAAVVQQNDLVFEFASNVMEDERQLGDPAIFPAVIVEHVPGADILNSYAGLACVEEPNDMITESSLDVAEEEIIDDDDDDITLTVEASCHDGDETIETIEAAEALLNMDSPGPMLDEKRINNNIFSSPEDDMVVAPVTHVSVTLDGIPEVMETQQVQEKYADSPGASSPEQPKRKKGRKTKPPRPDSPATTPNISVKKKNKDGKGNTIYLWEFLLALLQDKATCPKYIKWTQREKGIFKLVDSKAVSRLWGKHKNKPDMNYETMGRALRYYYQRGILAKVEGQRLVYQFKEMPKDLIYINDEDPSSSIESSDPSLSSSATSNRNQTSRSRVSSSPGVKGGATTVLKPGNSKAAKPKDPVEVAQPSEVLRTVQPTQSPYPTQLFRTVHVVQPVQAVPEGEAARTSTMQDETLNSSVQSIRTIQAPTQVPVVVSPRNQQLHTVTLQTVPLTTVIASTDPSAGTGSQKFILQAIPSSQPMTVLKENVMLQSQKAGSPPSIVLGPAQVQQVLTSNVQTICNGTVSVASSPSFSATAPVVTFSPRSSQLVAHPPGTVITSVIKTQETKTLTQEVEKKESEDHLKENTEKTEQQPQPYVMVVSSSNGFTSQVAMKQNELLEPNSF
# Sequence of ELF4 (Q99607 whole entry): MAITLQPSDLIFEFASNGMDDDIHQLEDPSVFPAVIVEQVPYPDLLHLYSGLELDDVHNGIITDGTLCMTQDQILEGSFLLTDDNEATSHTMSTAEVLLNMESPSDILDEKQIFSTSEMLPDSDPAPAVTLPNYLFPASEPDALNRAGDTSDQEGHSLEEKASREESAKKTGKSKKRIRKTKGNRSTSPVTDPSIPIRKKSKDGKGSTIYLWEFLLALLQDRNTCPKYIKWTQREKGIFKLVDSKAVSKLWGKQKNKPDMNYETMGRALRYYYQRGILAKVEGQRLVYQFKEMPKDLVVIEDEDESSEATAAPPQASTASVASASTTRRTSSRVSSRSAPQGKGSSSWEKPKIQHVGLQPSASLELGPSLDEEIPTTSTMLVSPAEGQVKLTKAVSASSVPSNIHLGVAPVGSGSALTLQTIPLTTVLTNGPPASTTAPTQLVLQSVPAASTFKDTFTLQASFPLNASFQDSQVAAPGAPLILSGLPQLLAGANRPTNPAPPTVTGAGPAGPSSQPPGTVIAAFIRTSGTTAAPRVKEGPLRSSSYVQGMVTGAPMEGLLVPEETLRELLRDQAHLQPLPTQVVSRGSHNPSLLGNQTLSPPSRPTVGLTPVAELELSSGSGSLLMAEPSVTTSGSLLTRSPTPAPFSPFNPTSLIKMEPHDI
sequence,measurement,setting,value
AATGGT,binding signal,[1],"1.52 fold enrichment (6-mer frequency, TF over GST control)"
same,binding signal,[2],"1.38 fold enrichment (6-mer frequency, TF over GST control)"
same,binding signal,[3],"1.36 fold enrichment (6-mer frequency, TF over GST control)"
same,binding signal,[4],"1.42 fold enrichment (6-mer frequency, TF over GST control)"
same,binding signal,[5],"1.42 fold enrichment (6-mer frequency, TF over GST control)"
same,binding signal,[6],"1.4 fold enrichment (6-mer frequency, TF over GST control)"
same,binding signal,[7],"1.43 fold enrichment (6-mer frequency, TF over GST control)"
same,binding signal,[8],"1.52 fold enrichment (6-mer frequency, TF over GST control)"
same,binding signal,[9],"1.41 fold enrichment (6-mer frequency, TF over GST control)"
same,binding signal,[10],"1.27 fold enrichment (6-mer frequency, TF over GST control)"
same,binding signal,[11],"1.46 fold enrichment (6-mer frequency, TF over GST control)"
same,binding signal,[12],"1.05 fold enrichment (6-mer frequency, TF over GST control)"
same,binding signal,[13],"1.35 fold enrichment (6-mer frequency, TF over GST control)"
same,binding signal,[14],"1.43 fold enrichment (6-mer frequency, TF over GST control)"
same,binding signal,[15],"1.38 fold enrichment (6-mer frequency, TF over GST control)"
same,binding signal,[16],"1.32 fold enrichment (6-mer frequency, TF over GST control)"
same,binding signal,[17],"1.25 fold enrichment (6-mer frequency, TF over GST control)"
same,binding signal,[18],"1.1 fold enrichment (6-mer frequency, TF over GST control)"
same,binding signal,[19],"1.43 fold enrichment (6-mer frequency, TF over GST control)"
